# Measurements from PubChem BioAssay.
# Calls of active or inactive are those of the source.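 How the source made its calls, unless noted: active means differentiation response of at least 50%, scaled between solvent and reference control, from cells with both markers; inactive means the rest.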
# How the values were obtained:
# [1] = inhibitors of CD8+ T cell-vesicle binding, pilot screen, LFA-1/ICAM-1 modulator project, MLPCN validation set, flow cytometry (AID 2523;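 active means response below a set limit, under 55% cells CD8-positive and vesicle-bound, and CD8 cells' 90th-percentile brightness under 279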;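 on vesicle binding response: mean PE anti-B7-1 fluorescence of CD8+ cells relative to row control; 100% = QL9-loaded vesicles with DMSO vehicle in the same plate row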); conditions: 2C mouse CD8+ T cells, at 7 µM, stronger effect = lower value; double positive events: measured here: CD8+/vesicle+ event percentage
# [2] = biological target: Integrin beta-1 (Homo sapiens) + Integrin alpha-4 (Homo sapiens) (UniProt P13612+P05556); assay: inhibition of HUTS-21 binding to VLA-4, pilot screen, VLA-4 allosteric modulator project, U937 cells, HUTS-21 mAb, flow cytometry, validation set (AID 2674;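 active means inhibition above 50%, about 3 SD of the validation set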;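 further: antibody binding induced by the VLA-4 ligand LDV present at three times its Kd; 0% = LDV ligand with antibody and no compound and 100% = antibody without LDV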); conditions: HUTS-21 LIBS mAb binding, at 6.7 µM, stronger effect = higher value, binding induced by LDV ligand
# Integrin beta-1 (Homo sapiens) + Integrin alpha-4 (Homo sapiens), sequence (P05556 whole entry, looked up): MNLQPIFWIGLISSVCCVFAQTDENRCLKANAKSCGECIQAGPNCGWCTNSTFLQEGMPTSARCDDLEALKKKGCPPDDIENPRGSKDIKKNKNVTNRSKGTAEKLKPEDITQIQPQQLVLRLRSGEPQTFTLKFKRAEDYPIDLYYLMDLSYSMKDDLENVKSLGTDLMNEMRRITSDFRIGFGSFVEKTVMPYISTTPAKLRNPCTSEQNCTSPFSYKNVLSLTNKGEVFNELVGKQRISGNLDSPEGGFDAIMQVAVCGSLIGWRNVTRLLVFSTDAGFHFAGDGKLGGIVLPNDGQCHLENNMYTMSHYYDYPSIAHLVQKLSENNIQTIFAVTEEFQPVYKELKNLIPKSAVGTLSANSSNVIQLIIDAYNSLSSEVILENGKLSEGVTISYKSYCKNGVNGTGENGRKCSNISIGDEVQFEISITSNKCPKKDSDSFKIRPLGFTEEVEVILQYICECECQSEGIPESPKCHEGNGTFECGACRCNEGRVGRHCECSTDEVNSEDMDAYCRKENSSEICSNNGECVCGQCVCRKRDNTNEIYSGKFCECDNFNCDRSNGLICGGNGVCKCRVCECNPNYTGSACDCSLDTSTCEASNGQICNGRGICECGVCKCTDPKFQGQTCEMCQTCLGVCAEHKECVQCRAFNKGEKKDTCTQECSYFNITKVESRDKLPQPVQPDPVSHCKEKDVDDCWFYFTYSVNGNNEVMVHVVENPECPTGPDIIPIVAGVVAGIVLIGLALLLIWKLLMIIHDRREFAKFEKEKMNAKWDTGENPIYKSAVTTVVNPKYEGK
# Integrin beta-1 (Homo sapiens) + Integrin alpha-4 (Homo sapiens), sequence (P13612 whole entry, looked up): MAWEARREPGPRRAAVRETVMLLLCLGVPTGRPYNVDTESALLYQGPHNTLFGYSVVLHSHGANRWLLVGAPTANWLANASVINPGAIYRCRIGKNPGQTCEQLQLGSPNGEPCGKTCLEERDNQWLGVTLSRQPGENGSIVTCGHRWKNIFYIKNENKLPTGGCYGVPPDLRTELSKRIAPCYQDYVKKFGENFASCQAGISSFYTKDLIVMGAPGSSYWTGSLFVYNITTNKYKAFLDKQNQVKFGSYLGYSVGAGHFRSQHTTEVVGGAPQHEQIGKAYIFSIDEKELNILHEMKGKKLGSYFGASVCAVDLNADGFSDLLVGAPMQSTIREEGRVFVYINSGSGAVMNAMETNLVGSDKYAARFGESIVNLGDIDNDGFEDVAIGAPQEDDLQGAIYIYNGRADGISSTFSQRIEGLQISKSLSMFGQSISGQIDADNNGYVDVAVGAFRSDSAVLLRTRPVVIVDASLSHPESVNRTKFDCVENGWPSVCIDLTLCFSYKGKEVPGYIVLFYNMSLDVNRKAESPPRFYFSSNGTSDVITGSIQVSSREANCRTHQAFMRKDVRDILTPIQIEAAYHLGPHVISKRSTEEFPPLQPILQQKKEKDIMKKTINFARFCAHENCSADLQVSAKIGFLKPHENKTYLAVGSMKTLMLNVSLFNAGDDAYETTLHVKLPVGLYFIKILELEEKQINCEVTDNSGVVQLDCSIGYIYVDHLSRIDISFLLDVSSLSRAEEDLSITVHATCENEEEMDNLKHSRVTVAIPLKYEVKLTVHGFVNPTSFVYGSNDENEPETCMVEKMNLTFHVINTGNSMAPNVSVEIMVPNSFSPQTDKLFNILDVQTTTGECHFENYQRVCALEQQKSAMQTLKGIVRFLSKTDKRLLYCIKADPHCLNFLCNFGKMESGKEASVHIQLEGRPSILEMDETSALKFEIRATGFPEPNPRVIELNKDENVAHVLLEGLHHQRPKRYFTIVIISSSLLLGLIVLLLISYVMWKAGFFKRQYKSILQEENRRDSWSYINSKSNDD
# [3] = superoxide lowering in aged yeast cells, pilot screen, validation compound set (AID 2706;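 active means superoxide response below 65% of plate, a cut near 3 SD across the whole screen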;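 further: yeast exposed to compound for one week at 30 degrees C before staining; 100% = mean of all compound wells on the same plate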); conditions: S. cerevisiae aging, superoxide DHE fluorescence; at 10 µM, stronger effect = lower value
# [4] = biological target: Beta-adrenergic receptor kinase 1 (Homo sapiens) (UniProt P25098); assay: GRK2 binders displacing RNA aptamer, biochemical, validation, human GRK2, bead flow cytometry (AID 488806;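 active means aptamer binding inhibition above 30%, about 3 SD of noise from non-fluorescent compounds; inactive means inhibition at or below 30%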); conditions: bead-bound GRK2, FAM-aptamer displacement, at 10 µM, stronger effect = higher value
# Beta-adrenergic receptor kinase 1 (Homo sapiens), sequence (P25098 whole entry, looked up): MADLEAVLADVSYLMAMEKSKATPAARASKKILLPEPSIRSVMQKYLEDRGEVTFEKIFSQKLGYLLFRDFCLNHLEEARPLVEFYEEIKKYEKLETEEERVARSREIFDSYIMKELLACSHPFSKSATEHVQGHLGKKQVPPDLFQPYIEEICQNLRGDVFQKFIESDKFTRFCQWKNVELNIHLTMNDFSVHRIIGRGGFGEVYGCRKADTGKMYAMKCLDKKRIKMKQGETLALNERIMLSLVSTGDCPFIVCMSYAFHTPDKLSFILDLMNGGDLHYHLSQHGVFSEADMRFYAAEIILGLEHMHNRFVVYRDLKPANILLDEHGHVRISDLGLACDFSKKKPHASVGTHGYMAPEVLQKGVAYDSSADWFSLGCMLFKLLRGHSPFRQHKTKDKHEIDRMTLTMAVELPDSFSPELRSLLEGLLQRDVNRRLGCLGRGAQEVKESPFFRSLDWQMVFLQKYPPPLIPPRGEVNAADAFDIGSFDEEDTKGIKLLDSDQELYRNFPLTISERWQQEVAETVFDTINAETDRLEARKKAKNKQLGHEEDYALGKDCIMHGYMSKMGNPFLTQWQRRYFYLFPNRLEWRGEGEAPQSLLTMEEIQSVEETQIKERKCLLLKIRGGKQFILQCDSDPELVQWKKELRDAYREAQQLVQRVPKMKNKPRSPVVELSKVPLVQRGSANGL
# [5] = biological target: Beta-2 adrenergic receptor (Homo sapiens) (UniProt P07550); assay: beta2AR agonists driving receptor internalization, pilot screen, cell-based, FAP fluorogen, flow cytometry, validation set (AID 504459;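 active means percent response above 42, roughly 3 SD of non-fluorescent test compounds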;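 further: agonist-driven loss of surface beta2AR via internalization measured by FAP dye flow cytometry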); conditions: Am2.2-beta2AR cells, FAP surface receptor flow cytometry; at 10 µM; stronger effect = higher value
# Beta-2 adrenergic receptor (Homo sapiens), sequence (P07550 whole entry, looked up): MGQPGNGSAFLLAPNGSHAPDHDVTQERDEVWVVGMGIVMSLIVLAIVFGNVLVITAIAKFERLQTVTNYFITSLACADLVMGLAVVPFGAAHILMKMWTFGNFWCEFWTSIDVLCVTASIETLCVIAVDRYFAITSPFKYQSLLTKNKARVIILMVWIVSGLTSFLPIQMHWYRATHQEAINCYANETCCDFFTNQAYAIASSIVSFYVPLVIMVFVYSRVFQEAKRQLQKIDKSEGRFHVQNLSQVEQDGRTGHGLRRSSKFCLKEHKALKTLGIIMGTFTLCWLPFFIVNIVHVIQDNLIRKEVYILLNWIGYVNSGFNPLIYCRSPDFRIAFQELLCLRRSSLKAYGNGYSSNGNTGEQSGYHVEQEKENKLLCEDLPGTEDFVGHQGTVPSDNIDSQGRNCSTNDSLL
# [6] = biological target: AP-2 complex subunit beta (Homo sapiens) (UniProt P63010); assay: inhibitors of arrestin peptide binding to AP2, pilot screen, biochemical, validation set, GST-AP2 beads, flow cytometry (AID 504541;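 active means inhibition above 54%, about 3 SD of non-fluorescent compounds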;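 further: AP2 carries R879A mutation and is captured from E. coli lysate; bead-bound FITC arrestin peptide fluorescence measuring arrestin peptide binding to AP2; 0% = DMSO wells and 100% = excess unlabeled arrestin peptide control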); conditions: FITC arrestin peptide, at 10 µM, stronger effect = higher value, AP2 beta2 appendage fragment, R879A mutant
# AP-2 complex subunit beta (Homo sapiens), sequence (P63010 whole entry, looked up, the tested form may be a part, one chain of several): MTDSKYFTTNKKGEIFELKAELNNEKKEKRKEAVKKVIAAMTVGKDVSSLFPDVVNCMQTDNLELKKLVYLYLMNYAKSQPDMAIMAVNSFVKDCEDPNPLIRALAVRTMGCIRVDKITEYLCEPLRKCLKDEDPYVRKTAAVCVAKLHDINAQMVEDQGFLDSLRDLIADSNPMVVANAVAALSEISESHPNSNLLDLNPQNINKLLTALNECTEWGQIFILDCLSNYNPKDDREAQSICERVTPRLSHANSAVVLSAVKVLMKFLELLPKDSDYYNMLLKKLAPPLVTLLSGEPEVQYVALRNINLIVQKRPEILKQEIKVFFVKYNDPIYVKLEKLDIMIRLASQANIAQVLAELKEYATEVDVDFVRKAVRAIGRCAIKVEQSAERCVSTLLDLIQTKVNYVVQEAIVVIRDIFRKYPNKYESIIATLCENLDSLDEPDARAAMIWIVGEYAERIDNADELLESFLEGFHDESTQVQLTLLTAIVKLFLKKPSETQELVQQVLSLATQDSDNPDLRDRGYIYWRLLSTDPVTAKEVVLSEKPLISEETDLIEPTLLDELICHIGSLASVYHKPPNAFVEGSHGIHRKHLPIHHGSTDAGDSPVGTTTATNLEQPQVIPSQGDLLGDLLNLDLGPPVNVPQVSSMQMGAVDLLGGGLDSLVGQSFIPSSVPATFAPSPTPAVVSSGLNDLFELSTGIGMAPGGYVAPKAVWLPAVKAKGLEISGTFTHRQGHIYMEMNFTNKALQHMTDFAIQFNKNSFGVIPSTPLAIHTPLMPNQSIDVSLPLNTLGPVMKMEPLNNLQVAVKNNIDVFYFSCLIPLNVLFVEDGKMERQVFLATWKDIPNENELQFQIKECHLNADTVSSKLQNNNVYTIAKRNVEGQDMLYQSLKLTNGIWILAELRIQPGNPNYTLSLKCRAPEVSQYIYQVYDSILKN
# [7] = yeast V-ATPase proton transport modulators, S. cerevisiae, pHLuorin, HTS validation (AID 504600; in the data active means response above about 15%;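 further: plate controls were DMSO for no effect and reference compound for full effect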); conditions: S. cerevisiae pHLuorin cytosolic pH, at 10 µM, stronger effect = higher value
# [8] = system: anti-desmoglein-3 scFv antibody binding to human DSG3; assay: inhibitors of anti-DSG3 scFv binding to DSG3, pilot screen, biochemical, validation compound set, bead-based, flow cytometry (AID 588368;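 active means binding below the plate cutoff, the plate median minus 3 SD, with a reading above zero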;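 further: signal is the median channel fluorescence of bead-bound GFP antibody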); conditions: Protein G beads, DSG3-Fc, scFv-GFP binding, at 10 µM, stronger effect = lower value
# [9] = inhibitors of fungal efflux pumps CDR1, CDR2, MDR1, pilot screen, validation compound set, multiplex, phenotypic (AID 588506;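 active means efflux inhibition above 0.42, the validation set average plus 4 SD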;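 further: Nile Red retained in cells so higher fluorescence means more efflux inhibition; 0 = negative control wells and 1 = enniatin B 25 µM full block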); conditions: S. cerevisiae pump-expressing triplex, Nile Red efflux flow cytometry; at 10 µM; stronger effect = higher value; the pumps come from Candida albicans
# [10] = biological target: ATP-binding cassette sub-family B member 6 (Homo sapiens) (UniProt Q9NP58); assay: ABCB6 transporter inhibitors, pilot screen, K562-ABCB6 cells, flow cytometry, validation set (AID 588550;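 active means inhibition above the screen-wide mean plus 3 SD, about 51%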;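 further: 0% = DMSO wells and 100% = benzethonium chloride 70 µM positive control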); conditions: K562-ABCB6 porphyrin accumulation, 1 h, at 10 µM, stronger effect = higher value
# ATP-binding cassette sub-family B member 6 (Homo sapiens), sequence (Q9NP58 whole entry, looked up): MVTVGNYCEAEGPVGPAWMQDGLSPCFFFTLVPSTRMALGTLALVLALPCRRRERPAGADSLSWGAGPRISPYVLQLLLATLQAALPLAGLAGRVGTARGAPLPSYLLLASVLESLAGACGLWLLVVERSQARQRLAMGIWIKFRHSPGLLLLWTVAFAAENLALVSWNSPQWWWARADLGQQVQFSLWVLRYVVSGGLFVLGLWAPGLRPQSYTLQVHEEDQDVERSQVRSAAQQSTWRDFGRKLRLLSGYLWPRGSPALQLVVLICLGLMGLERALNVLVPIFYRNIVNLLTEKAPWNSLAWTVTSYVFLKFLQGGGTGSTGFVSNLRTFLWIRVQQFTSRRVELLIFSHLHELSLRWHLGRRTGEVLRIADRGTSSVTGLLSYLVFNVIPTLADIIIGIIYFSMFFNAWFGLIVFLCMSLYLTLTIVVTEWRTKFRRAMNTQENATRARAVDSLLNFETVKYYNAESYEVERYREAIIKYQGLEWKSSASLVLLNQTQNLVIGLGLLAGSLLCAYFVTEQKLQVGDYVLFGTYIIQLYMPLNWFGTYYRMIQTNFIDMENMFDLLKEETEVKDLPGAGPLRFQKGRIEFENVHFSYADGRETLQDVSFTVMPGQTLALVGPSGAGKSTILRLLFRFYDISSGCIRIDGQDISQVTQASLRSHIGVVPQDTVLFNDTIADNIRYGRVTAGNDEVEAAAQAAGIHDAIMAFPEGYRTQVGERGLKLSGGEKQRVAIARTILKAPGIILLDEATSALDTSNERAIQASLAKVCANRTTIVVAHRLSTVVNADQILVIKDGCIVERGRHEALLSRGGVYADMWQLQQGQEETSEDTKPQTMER
# [11] = promoters of myeloid differentiation in arrested cells, primary screen, cell-based, GFP/MAC1 double positive, flow cytometry, validation set (AID 588685); conditions: ER-HoxA9 marrow cells, stronger effect = higher value, normalized: vehicle 0, fulvestrant 100;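 further: compound exposure lasts four days before antibody staining and flow analysis; 0% = DMSO wells and 100% = 5 µM fulvestrant positive control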
smiles,measurement,setting,value
C[C@H](NC(=O)NCCc1ccccc1)C(=O)O,double positive events,[1],58.1%
same,vesicle binding response,[1],252% (inactive)
same,inhibition,[2],2.3% (inactive)
same,superoxide response (% of plate),[3],104% (inactive)
same,aptamer binding inhibition,[4],6% (inactive)
same,response,[5],0.08% (inactive)
same,inhibition,[6],-3.97% (inactive)
same,response,[7],-4.57% (inactive)
same,binding (% of control),[8],99.1% (inactive)
same,efflux inhibition (fraction of control),[9],-0.13 (inactive)
same,inhibition,[10],3% (inactive)
same,differentiation response,[11],4% (inactive)
CCCC(=O)O[C@]1(C(=O)CO)CC[C@H]2[C@@H]3CCC4=CC(=O)CC[C@]4(C)[C@H]3[C@@H](O)C[C@@]21C,double positive events,[1],56.4%
same,vesicle binding response,[1],901% (inactive)
same,inhibition,[2],-8.75% (inactive)
same,superoxide response (% of plate),[3],105% (inactive)
same,aptamer binding inhibition,[4],-3% (inactive)
same,response,[5],-0.28% (inactive)
same,inhibition,[6],14.7% (inactive)
same,response,[7],-3.44% (inactive)
same,binding (% of control),[8],99.7% (inactive)
same,efflux inhibition (fraction of control),[9],-0.2 (inactive)
same,inhibition,[10],1% (inactive)
same,differentiation response,[11],-3.67% (inactive)
COc1ccc(-c2cc(=O)oc3c(C)c(O)c(CN(C)C)cc23)cc1,double positive events,[1],66%
same,vesicle binding response,[1],183% (inactive)
same,inhibition,[2],9.63% (inactive)
same,superoxide response (% of plate),[3],96.8% (inactive)
same,aptamer binding inhibition,[4],1% (inactive)
same,response,[5],-14.6% (inactive)
same,inhibition,[6],2.69% (inactive)
same,response,[7],5.58% (inactive)
same,binding (% of control),[8],98.3% (inactive)
same,efflux inhibition (fraction of control),[9],0.42 (inactive)
same,inhibition,[10],0% (inactive)
same,differentiation response,[11],2.74% (inactive)
CC[N+](C)(C)Cc1ccccc1Br,double positive events,[1],63.8%
same,vesicle binding response,[1],185% (inactive)
same,inhibition,[2],8.25% (inactive)
same,superoxide response (% of plate),[3],96.2% (inactive)
same,aptamer binding inhibition,[4],4% (inactive)
same,response,[5],-19.8% (inactive)
same,inhibition,[6],-11.2% (inactive)
same,response,[7],-30.5% (inactive)
same,binding (% of control),[8],102% (inactive)
same,efflux inhibition (fraction of control),[9],0 (inactive)
same,inhibition,[10],2% (inactive)
same,differentiation response,[11],-11.9% (inactive)
Cc1ccc2[nH]c3c(=O)n(CCCN4CCN(C)CC4)cnc3c2c1,double positive events,[1],60.7%
same,vesicle binding response,[1],195% (inactive)
same,inhibition,[2],7.22% (inactive)
same,superoxide response (% of plate),[3],99.9% (inactive)
same,aptamer binding inhibition,[4],4% (inactive)
same,inhibition,[6],24.8% (inactive)
same,response,[7],-6.94% (inactive)
same,binding (% of control),[8],99.3% (inactive)
same,efflux inhibition (fraction of control),[9],-0.2 (inactive)
same,inhibition,[10],12% (inactive)
same,differentiation response,[11],30.5% (inactive)
CNC[C@H](O)c1cccc(O)c1,double positive events,[1],61.2%
same,vesicle binding response,[1],124% (inactive)
same,inhibition,[2],-10.5% (inactive)
same,superoxide response (% of plate),[3],96.3% (inactive)
same,aptamer binding inhibition,[4],0% (inactive)
same,inhibition,[6],-4.38% (inactive)
same,response,[7],3.91% (inactive)
same,binding (% of control),[8],102% (inactive)
same,efflux inhibition (fraction of control),[9],0.875 (active)
same,inhibition,[10],-8% (inactive)
same,differentiation response,[11],7.13% (inactive)
C[C@]12CCC(=O)C[C@@H]1CC[C@@H]1[C@@H]2CC[C@]2(C)C=CC[C@@H]12,double positive events,[1],51.4%
same,vesicle binding response,[1],201% (inactive)
same,inhibition,[2],5.36% (inactive)
same,superoxide response (% of plate),[3],111% (inactive)
same,aptamer binding inhibition,[4],2% (inactive)
same,inhibition,[6],2.65% (inactive)
same,response,[7],17% (active)
same,binding (% of control),[8],103% (inactive)
same,efflux inhibition (fraction of control),[9],0.1 (inactive)
same,inhibition,[10],4% (inactive)
same,differentiation response,[11],28.9% (inactive)
CCCN1C[C@H](CSC)C[C@@H]2c3cccc4[nH]cc(c34)C[C@H]21,double positive events,[1],58.9%
same,vesicle binding response,[1],167% (inactive)
same,inhibition,[2],-8.78% (inactive)
same,superoxide response (% of plate),[3],77.2% (inactive)
same,aptamer binding inhibition,[4],-1% (inactive)
same,response,[5],-19.4% (inactive)
same,inhibition,[6],1.85% (inactive)
same,response,[7],78.5% (active)
same,binding (% of control),[8],105% (inactive)
same,efflux inhibition (fraction of control),[9],0 (inactive)
same,inhibition,[10],-37% (inactive)
same,differentiation response,[11],-10.9% (inactive)
COc1ccc(N2C(=O)C3CCCN3C2=O)cc1 (stereo unspecified),double positive events,[1],61.6%
same,vesicle binding response,[1],146% (inactive)
same,inhibition,[2],-1.79% (inactive)
same,superoxide response (% of plate),[3],98.7% (inactive)
same,aptamer binding inhibition,[4],-1% (inactive)
same,response,[5],7.47% (inactive)
same,inhibition,[6],9.15% (inactive)
same,response,[7],1.78% (inactive)
same,binding (% of control),[8],102% (inactive)
same,efflux inhibition (fraction of control),[9],0.12 (inactive)
same,inhibition,[10],7% (inactive)
same,differentiation response,[11],2.4% (inactive)
O=C(O)c1cc(-c2ccccc2)nc2ccccc12,double positive events,[1],62%
same,vesicle binding response,[1],151% (inactive)
same,inhibition,[2],23.1% (inactive)
same,superoxide response (% of plate),[3],98.3% (inactive)
same,aptamer binding inhibition,[4],4% (inactive)
same,inhibition,[6],27.6% (inactive)
same,response,[7],-5.56% (inactive)
same,binding (% of control),[8],96.2% (inactive)
same,efflux inhibition (fraction of control),[9],0.1 (inactive)
same,inhibition,[10],-2% (inactive)
same,differentiation response,[11],6.26% (inactive)
COc1ccc(-c2c(C)c3ccc(OCC(C)=O)cc3oc2=O)cc1,double positive events,[1],46.6%
same,vesicle binding response,[1],128% (inactive)
same,inhibition,[2],3.49% (inactive)
same,superoxide response (% of plate),[3],113% (inactive)
same,aptamer binding inhibition,[4],6% (inactive)
same,inhibition,[6],-9.08% (inactive)
same,response,[7],-2.13% (inactive)
same,binding (% of control),[8],103% (inactive)
same,efflux inhibition (fraction of control),[9],-0.05 (inactive)
same,inhibition,[10],9% (inactive)
same,differentiation response,[11],3.03% (inactive)
COC(=O)c1cc(-c2c(C)oc3cc(OC)ccc3c2=O)c(C)o1,double positive events,[1],59.2%
same,vesicle binding response,[1],199% (inactive)
same,inhibition,[2],2.3% (inactive)
same,superoxide response (% of plate),[3],96.8% (inactive)
same,aptamer binding inhibition,[4],1% (inactive)
same,response,[5],7.03% (inactive)
same,inhibition,[6],2.24% (inactive)
same,response,[7],1.93% (inactive)
same,binding (% of control),[8],105% (inactive)
same,efflux inhibition (fraction of control),[9],-0.1 (inactive)
same,inhibition,[10],8% (inactive)
same,differentiation response,[11],18.4% (inactive)
O=C(/C=C/c1ccco1)NCc1ccc2c(c1)OCO2,double positive events,[1],63%
same,vesicle binding response,[1],260% (inactive)
same,inhibition,[2],-3.16% (inactive)
same,superoxide response (% of plate),[3],101% (inactive)
same,aptamer binding inhibition,[4],0% (inactive)
same,response,[5],-2.38% (inactive)
same,inhibition,[6],-3% (inactive)
same,response,[7],1.08% (inactive)
same,binding (% of control),[8],94.7% (inactive)
same,efflux inhibition (fraction of control),[9],0.19 (inactive)
same,inhibition,[10],8% (inactive)
same,differentiation response,[11],-10.4% (inactive)
